The list is not random: actives were taken first. Their share in the collection is about 3.5%.
GDH-TPI counter-1: GDH-TPI coupling enzyme inhibitors, primary screen, artefact control for M. tuberculosis FBA inhibitor project, biochemical, absorbance, full deck; 1.2% of 360,000 active; inhibition, % at 4.8 µM; AID 588335, 2011; GDH-TPI coupled enzyme counterscreen, NADH absorbance; in the data active = inhibition above about 30%;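 note: 0% = DMSO wells and 100% = wells lacking the enzyme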
Mtb UGM inh: M. tuberculosis UGM enzyme inhibitors, primary screen, biochemical, fluorescence polarization, single point. 0.06% of 320,000 active. inhibition, % at 10 µM. UDP-galactopyranose mutase (Mycobacterium tuberculosis (strain ATCC 25618 / H37Rv)), …. purified UGM, fluorescence polarization probe displacement; in the data active = inhibition above about 10%, passing the limit was not always enough
Target sequence (P9WIQ1 whole entry, looked up): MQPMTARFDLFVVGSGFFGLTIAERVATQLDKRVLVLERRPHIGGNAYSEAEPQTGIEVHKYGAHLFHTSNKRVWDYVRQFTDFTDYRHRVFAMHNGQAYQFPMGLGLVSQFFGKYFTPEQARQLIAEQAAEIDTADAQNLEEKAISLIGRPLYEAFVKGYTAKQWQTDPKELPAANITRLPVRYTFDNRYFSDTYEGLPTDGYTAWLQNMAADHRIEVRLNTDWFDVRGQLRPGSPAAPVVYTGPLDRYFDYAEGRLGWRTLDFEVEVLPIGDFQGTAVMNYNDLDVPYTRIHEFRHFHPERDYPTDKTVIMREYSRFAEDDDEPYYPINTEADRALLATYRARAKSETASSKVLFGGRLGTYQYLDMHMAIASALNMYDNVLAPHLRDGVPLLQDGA
Mtb FBA inh: Mtb FBA enzyme inhibitors, primary screen, biochemical, fluorescence, strain H37Rv; Fructose-bisphosphate aldolase (Mycobacterium tuberculosis (strain ATCC 25618 / H37Rv)), …; purified M. tuberculosis FBA, fluorescence read-out; inhibition, % at 1 µM; 2.3% of 360,000 active; AID 588726, 2011;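 note: 0% = vehicle and 100% = reference inhibitor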
Mtb hypoxia rep: PubChem AID 1159583; M. tuberculosis hypoxia-regulated fluorescent reporter, fluorescence; fluorescence inhibition, % (no concentration beside the values); 0.1% of 300,000 active; in the data active = fluorescence inhibition mostly above about 23%, no sharp cut-off; inactive = mostly below about 17%
FadD28 binding: inhibitors of FadD28 bisubstrate probe binding, primary screen, biochemical, fluorescence polarization, single point | 0.22% of 360,000 active | inhibition, % at 12.5 µM; in the data active = inhibition above about 8.5%, passing the limit was not always enough
Rv3671c protease: Rv3671c serine protease inhibitors, primary screen, biochemical, fluorescence polarization, M. tuberculosis H37Rv; inhibition, % at 5.96 µM; P9WHR9; 0.048% of 320,000 active; AID 2606, 2010; in the data active = inhibition above about 38%;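 note: extracellular domain of Rv3671c used as enzyme; 0% = enzyme with DMSO and 100% = no enzyme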
Mtb FBA confirm: M. tuberculosis aldolase blockers, biochemical, fluorescence, strain H37Rv, confirmation; purified M. tuberculosis FBA, fluorescence read-out; shares compounds with Mtb FBA inh; 78% of 5,600 active; inhibition, % at 1 µM; AID 651616, 2012;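 note: 0% = vehicle wells and 100% = reference inhibitor wells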
GDH-TPI counter-2: GDH-TPI coupling enzyme inhibitors, artefact control for M. tuberculosis FBA inhibitor project, biochemical, fluorescence, high throughput. GDH-TPI coupled enzyme counterscreen. shares compounds with Mtb FBA inh. 81% of 5,600 active. AID 652141, 2013. inhibition, % at 1 µM; in the data active = inhibition above about 10%
Starred values were filed as active, the others as inactive; . = no result given; + = active, no number. Cut-off read from the data, not from the text of the source, unless noted: active = inhibition above about 27%; inactive = the rest.

SMILES	GDH-TPI counter-1	Mtb UGM inh	Mtb FBA inh	Mtb hypoxia rep	FadD28 binding	Rv3671c protease	Mtb FBA confirm	GDH-TPI counter-2
CCCCNC(=O)c1cc2cc(OC)ccc2[nH]1	12	1	49*	8	-2	-4	-4	-7
Cc1ccc(C)c(N(C(=O)c2snc(C(N)=O)c2N)C(C(=O)NCC2CCCO2)c2ccc(C)o2)c1 (centres undefined)	2	2	37*	11	-5	-3	54*	48*
CCN(CC)CCN1C(=O)c2ccccc2NC1c1ccc(C)cc1 (centres undefined)	10	1	79*	13	-2	1	63*	38*
C[C@H](O)C(=O)C1=Nc2c(nc(N)[nH]c2=O)NC1	19	0	27*	.	0	3	41*	33*
O=C1C=C(c2ccc3ccccc3c2)CC(c2ccc(Cl)cc2)C1 (centres undefined)	.	.	.	0	.	.	.	.
CSCCC(NC(=O)COc1cccc2ccccc12)C(=O)O (centres undefined)	2	-1	3	2	0	4	.	.
COc1cccc(C2C3=C(CC(C)(C)CC3=O)Nc3cc4c(cc32)OCO4)c1 (centres undefined)	25	3	15	.	4	3	.	.
CCOC(=O)Cn1c(C(F)(F)F)nc2nc(Cl)c(Cl)nc21	11	.	55*	.	-4	.	102*	62*
COCCCN1C(=O)CSC1=NS(=O)(=O)c1ccccc1	.	.	.	6	.	.	.	.
O=C(/C=C/c1ccco1)NCc1ccc2c(c1)OCO2	6	-4	-8	10	-4	-6	.	.
O=C(Cn1cc(C(F)(F)F)ccc1=O)NN=Cc1ccc(F)cc1	.	.	.	-8	.	.	.	.
O=C(NCc1ccco1)C1CCN(c2ccc(N3CCOCC3)nn2)CC1	0	1	27*	8	1	8	-3	-3
Cc1[nH]c(=O)[nH]c(=O)c1C=NNC(=O)[C@H](C)N	.	.	.	6	.	.	.	.
CCOC(=O)C1C2COc3cc(OC)ccc3C2N2C(=O)N(c3ccc(C)cc3)C(=O)[C@]12C (some centres undefined)	.	.	.	11	.	.	.	.
S=c1[nH]nc(-c2n[nH]c3c2CCC3)n1N=C/C=C/c1ccco1	.	.	.	9	.	.	.	.
Cn1c(C(=O)N[C@@H](Cc2ccccc2)C(=O)O)cc2cc(F)ccc21	-9	1	8	-6	-4	9	.	.
COC(=O)C1(C#N)C(c2ccccc2)C1(C(=O)OC)C(=O)OC (centres undefined)	-7	-1	2	17	-3	-13	.	.
O=C(CN1C(=O)NC2(CCCCC2)C1=O)Oc1ccc2c(C(F)(F)F)cc(=O)oc2c1	6	-6	31*	.	-1	12	107*	70*
C/C(C=NNC(=O)CSc1nc(C)cc(C)n1)=C/c1ccccc1	.	.	.	4	.	.	.	.
Cc1ccc(-c2nc(C#N)c(NCc3ccco3)o2)cc1	11	.	92*	.	1	-7	54*	41*
COC(=O)C1=C(c2ccc(F)cc2OCc2ccccc2)CC2CCC1N2C(=O)NCCNC(C)=O (centres undefined)	.	.	.	6	.	.	.	.
C/C(=N\Nc1nc(-c2cc(C)ccc2C)cs1)c1cc2c(ccc3ccccc32)oc1=O	12	-1	29*	.	-2	-7	69*	43*
C/C(C=NNC(=O)CSc1n[nH]c(=O)[nH]c1=O)=C\c1ccccc1	.	.	.	12	.	.	.	.
Cc1nn(CCO)c2nc(-c3cccs3)cc(C(F)(F)F)c12	24	1	100*	3	-1	-4	180*	168*
CCOC(=O)c1cnn2c(N)c(C#N)cnc12	26	-1	29*	2	1	-13	51*	37*
SMILES	GDH-TPI counter-1	Mtb UGM inh	Mtb FBA inh	Mtb hypoxia rep	FadD28 binding	Rv3671c protease	Mtb FBA confirm	GDH-TPI counter-2
Cc1ccc(/C=N/N=C/c2ccc(C)cc2)cc1	4	3	3	.	-1	13	.	.
COc1ccc2oc(C(=O)NC3(C)CCS(=O)(=O)C3)c(C)c2c1 (centres undefined)	12	2	39*	3	0	-3	+	+
CCOc1ccc(-n2nc(C(=O)NCCOC)c3ccccc3c2=O)cc1	6	-2	68*	.	0	-5	+	191*
CCc1cc(=O)oc2cc(C)cc(OCC(=O)N[C@@H](CSCc3ccccc3)C(=O)O)c12	-2	3	37*	.	-3	-6	+	162*
O=C(CCCN1C(=O)c2cccc3cccc(c23)C1=O)N1CCN(c2ccccc2O)CC1	25	-3	8	16	-1	2	.	.
Cc1cc(C)n2cc(CSc3nncn3C)nc2n1	6	-2	49*	2	1	-12	2	-4
O=C(NCc1nc2ccccc2[nH]1)C1=CC(C2CCCCC2)CC(OCCCCO)O1 (centres undefined)	.	.	.	3	.	.	.	.
COc1cccc2c1cc1c(=O)n(CC(=O)NCCCN3CCN(C)CC3)nc(C)n12	14	0	102*	1	1	-4	93*	88*
COc1ccc(/C=N/NC(=O)c2nc(Cl)c(Cl)c(N)c2Cl)cc1COc1ccccc1F	20	1	25	.	-1	-14	.	.
Cc1cc(N2CCOCC2)nc2ccc(NC(=S)N3CCCCC3C)cc12 (centres undefined)	14	-1	36*	9	-1	14	122*	95*
COc1cc(C=NNc2cc(C)nc(N)n2)ccc1O	.	.	.	19	.	.	.	.
Cc1cc(N2CCOCC2)nc2ccccc12	15	0	26	.	-4	-4	.	.
O=C(O)CCC(=O)NN1C(=O)c2ccccc2NC1c1ccc(F)cc1 (centres undefined)	3	1	40*	7	-1	5	127*	95*
O=C(C(O)c1ccc(Br)cc1)N1CCC(Nc2ccc3[nH]ncc3c2)CC1 (centres undefined)	5	.	42*	.	-2	.	+	+
N#CCc1nn2c(-c3ccccc3)ccnc2c1C#N	14	-2	69*	-5	.	-8	121*	91*
C=CCn1cc(C(=O)OC)c(=O)c2cc(S(=O)(=O)N(CC)CC)ccc21	7	-2	-1	17	-4	-2	.	.
CSC[C@H](NC(=O)Cc1c(C)c2cc3c(C)c(C)oc3cc2oc1=O)C(=O)N[C@@H](Cc1ccccc1)C(=O)O	7	4	6	.	-4	1	.	.
Cc1ccc(CON=Cc2c(O)cc(C)oc2=O)cc1	.	.	.	4	.	.	.	.
